Compound activity deposited in PubChem BioAssay by The Scripps Research Institute Molecular Screening Center.
Compounds with a hit are over-represented: about 2% of the library has one in this group of screens.
CHRM4 PAM – positive allosteric modulators of human muscarinic M4 receptor. P08173. CHO-K1 hM4/Gqi5, Fluo-8 calcium fluorescence, ACh EC20; 0% = ACh EC20, 100% = maximal ACh. activation, % at 3 µM. 360,000 compounds, 0.4% hits;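 active means activation above its plate's cutoff, the mean activation of sample wells plus 3 SD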
Target sequence (P08173 whole entry, looked up): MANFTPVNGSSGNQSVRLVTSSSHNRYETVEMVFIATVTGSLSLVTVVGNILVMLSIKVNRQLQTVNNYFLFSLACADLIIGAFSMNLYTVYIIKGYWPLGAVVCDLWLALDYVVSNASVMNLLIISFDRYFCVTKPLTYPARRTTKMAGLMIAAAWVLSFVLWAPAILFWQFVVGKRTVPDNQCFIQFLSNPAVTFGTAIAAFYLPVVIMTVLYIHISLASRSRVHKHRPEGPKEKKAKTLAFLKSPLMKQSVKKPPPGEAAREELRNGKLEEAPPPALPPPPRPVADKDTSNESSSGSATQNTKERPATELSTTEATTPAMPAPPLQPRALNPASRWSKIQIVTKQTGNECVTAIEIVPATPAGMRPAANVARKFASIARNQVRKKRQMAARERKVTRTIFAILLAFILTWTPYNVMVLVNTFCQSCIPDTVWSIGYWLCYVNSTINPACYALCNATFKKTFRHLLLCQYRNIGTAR
CHO-K1 Ca PAM – nonselective activator or artifact in parental CHO-K1 calcium assay; activation, % at 3 µM; AID 602247; ATP EC20, Fluo-8 calcium fluorescence; 0% at ATP EC20, 100% at ATP max; 360,000 compounds, 0.02% hits;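 active means activation above the run cutoff, the mean activation of all test compounds plus 3 SD, cut at about 40% in these data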;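 further: peak over basal fluorescence ratio in a 140 s read after ATP addition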
CHO-K1 Ca ag – M1 agonist counterscreen hit in parental CHO-K1 cells | Fluo-8 calcium fluorescence; scaled to maximal ATP response, vehicle zero | activation, % at 3 µM | 360,000 compounds, 0.48% hits | AID 602248; in the data active means activation above about 15%;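 further: untransfected CHO-K1 host cells lacking M1 receptor as counterscreen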
M4 antag – blocks acetylcholine activation of human M4 receptor. P08173. CHO-hM4 cells, ACh EC80, Fluo-8 calcium fluorescence. inhibition, % at 3 µM. 360,000 compounds, 0.73% hits. AID 624125;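 active means inhibition above its plate's cutoff, the mean inhibition of sample wells plus 3 SD, cut at about 27% in these data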
CHO-K1 Ca antag – M1 antagonist counterscreen hit in parental CHO-K1 cells; ATP-induced calcium, Fluo-8 fluorescence; inhibition, % at 3 µM; 360,000 compounds, 0.6% hits; AID 602250;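 active means inhibition above a per-plate cutoff, the plate's mean sample inhibition plus 3 SD, cut at about 24% in these data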
M4 ag – agonists of human muscarinic M4 receptor (CHRM4); activation, % at 3 µM; 360,000 compounds, 0.14% hits; P08173; CHO-K1 hM4/Gqi5, Fluo-8 calcium fluorescence; vehicle 0%, full acetylcholine response 100%;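 active means activation above the run mean over all test wells plus 3 SD, cut at about 32% in these data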;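 further: peak over basal fluorescence ratio per well then scaled between controls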
Large screens that a line does not name were inactive.

C[C@@H]1CN([C@@H](C)CO)C(=O)c2c(c3ccccc3n2C)-c2ccccc2CO[C@H]1CN(C)C(=O)[C@H](Cc1ccccc1)N(C)C	none
CCCCc1n[nH]c(=S)n1Cc1ccccc1	none
Cc1ccc2c(c1)Oc1ccc(NC(=O)CCl)cc1C(=O)N2	none
Cn1c(C(=O)O)c(CC(=O)Nc2ccc3c(c2)OCCO3)c2ccccc21	none
O=C1CN(C(=O)c2c(F)cccc2F)C(c2ccc(F)cc2)c2cc(F)ccc2N1 (centres undefined)	none
O=S(=O)(c1cc(Cl)cc(Cl)c1)N1CCC2CC1c1cc(Cl)ccc12 (centres undefined)	none
COc1ccc(C(C2C(=O)CC(C)(C)CC2=O)C2C(=O)CC(C)(C)CC2=O)cc1	CHO-K1 Ca ag 19
Cc1cc(NC(=O)c2ccc(F)c(S(=O)(=O)N3CCCCC3)c2)no1	M4 antag 51
Cc1nc(Cl)sc1C(=O)Nc1ccc(F)cc1	none
CCn1c(SCC(=O)Nc2cccc(C)c2)nc2c(c1=O)SC(C)C2 (centres undefined)	CHO-K1 Ca antag 35
O=c1oc(-c2ccccc2NS(=O)(=O)c2ccccc2)nc2ccccc12	CHO-K1 Ca antag 29.1
CCOc1cccc(CN(C)CC2CCCN(CCc3ccc(Cl)cc3)C2)c1O (centres undefined)	none
O=C(CCc1nnc(C2CCCCC2)o1)N1CCN(Cc2ccccc2)CC1	none
Cc1cc(=O)[nH]c(-c2ccccc2OC(F)(F)F)n1	CHO-K1 Ca ag 18
CN(CC(=O)Nc1ccc(Cl)c(Cl)c1)C(=O)/C=C/c1ccc(F)cc1	CHO-K1 Ca antag 25.5
Cc1ccccc1OCCn1cc(C(=O)C(=O)N2CCOCC2)c2ccccc21	CHO-K1 Ca ag 23
CCn1c(C)nc2cc(C(=O)NNC(=S)Nc3ccc(OC)cc3)ccc21	none
COc1ccc2c(n1)Sc1nc3ccccc3nc1N2	CHO-K1 Ca ag 24.6, CHO-K1 Ca antag 28.1, M4 ag 54.3
CN(Cc1ccccc1)C(=O)COc1ccc(C(C)(C)C)cc1	none
CC1CCN(c2ccccc2NC(=O)c2ccc(C#N)cc2F)CC1	CHRM4 PAM 23
Fc1ccc(OCc2nc3ccccc3s2)cc1	none
Brc1cnc(N2CCCC2)nc1N1CCOCC1	M4 antag 27
Cn1nc(C(=O)OCC(=O)c2ccc(Cl)cc2)c2ccccc2c1=O	CHRM4 PAM 16.0
CCCc1cc(=O)[nH]c(SCC(=O)N(C)CC(=O)Nc2ccc(C)cc2)n1	CHRM4 PAM 26.2
OCCN(CC#CC(O)(c1ccccc1)c1ccccc1)CCO	none
COc1cnn(-c2ccc(C)cc2)c(=O)c1Br	none
O=C(N/N=C/c1ccc([N+](=O)[O-])o1)C(=O)Nc1ccc(C(=O)O)cc1	none
COc1ccc(CSc2ccc(-c3nc4ccccn4c3NCc3ccccc3)cc2OC)cc1	none
O=C(Nc1nc2ccc(S(=O)(=O)N3CCCCC3)cc2s1)C1CCCO1 (centres undefined)	CHRM4 PAM 34
COc1ccc(C(=O)NNC(=S)NC(=O)c2ccc(F)cc2)cc1Br	CHO-K1 Ca ag 66.1, M4 ag 93.4
O=C(C[C@H]1C/C=C\CC[C@H](Cc2ccc(F)cc2)C(=O)O[C@@H](c2ccccc2)CNC1=O)N[C@@H](CO)Cc1ccccc1	none
O=[N+]([O-])c1ccc(N/N=C/c2c[nH]c3ccccc23)cc1	CHO-K1 Ca ag 15.4, CHO-K1 Ca antag 25.9
COc1cc(-c2nc3ccc(C)cn3c2NCc2ccccc2)ccc1SC1CCCCC1	none
COc1ccc(CCC(=O)NCCS(=O)(=O)N2CCN(c3ccccc3OC)CC2)cc1	none
O=C(COC(=O)CCc1ccc(S(=O)(=O)N2CCOCC2)cc1)Nc1ccccc1[N+](=O)[O-]	none
COc1cccc(N/C(N)=N/c2nc(C(F)(F)F)cc(=O)[nH]2)c1	CHO-K1 Ca ag 18
CN1CC(=O)N(CC(=O)Nc2cc(Cl)cc(Cl)c2)C1=O	none
Cc1sc2nc(CSCC(=O)Nc3ccccc3C#N)[nH]c(=O)c2c1C	CHRM4 PAM 37.9
Cc1ccc(C(=O)/C=C/c2cn(CC(O)CN3CCOCC3)c3ccccc23)cc1 (centres undefined)	CHO-K1 Ca ag 16.3
Cc1ccc([N+](=O)[O-])cc1NC(=O)c1ccc(-c2ccccc2)cc1	CHO-K1 Ca antag 23.8
CC(C)(CNC(=S)NCCc1ccccc1)CNC(=S)NCCc1ccccc1	CHO-K1 Ca antag 28
COc1ccc(S(=O)(=O)N2CCCCCC2)cc1NC(=O)Cc1cccc(C(F)(F)F)c1	none
CC(C)N(CC#CC(O)(c1ccccc1)c1ccccc1)C(C)C	M4 antag 98.2
Clc1ccc(C2CSc3c4ncnc-4ncn32)cc1 (centres undefined)	none
Cc1c(Cl)cccc1NC(=O)CNC(=O)c1ccc(F)cc1	none
O=C(NCC1COc2ccccc2O1)C1CCCN(S(=O)(=O)c2cccc3cccnc23)C1 (centres undefined)	CHO-K1 Ca antag 25.1
OC(c1cccc(CN2CCCCC2)c1)c1ncc(-c2ccccc2Cl)[nH]1 (centres undefined)	none
O=C(Nc1nnc([C@@H]2C[C@H](O)[C@@H](CO)O2)s1)c1cccc(Oc2ccccc2)c1	none
C=CC[C@@H](Cc1ccc(F)cc1)C(=O)OC[C@@H]1CCCN1C(=O)[C@H](CC=C)CC(=O)NCCO	none
Cc1ccc(S(=O)(=O)Nc2ccccc2C(=O)Nc2nc(-c3ccc(F)cc3)cs2)cc1	CHO-K1 Ca ag 16, CHO-K1 Ca antag 26
C=CCOc1ccc(/C=C/C(=O)OCC(=O)N(C)CC(=O)Nc2ccccc2Cl)cc1	CHO-K1 Ca antag 24.3
O=C(Nc1nnc([C@H]2C[C@H](O)[C@@H](CO)O2)s1)c1cccc(Oc2ccccc2)c1	CHO-K1 Ca antag 25
COC(=O)N/N=C/c1ccc([N+](=O)[O-])o1	CHRM4 PAM 30
CC(C)c1ccc(S(=O)(=O)N2CCN(C(=O)c3cccc(S(=O)(=O)N4CCOCC4)c3)CC2)cc1	none
CCNc1nc(NC(C)(C)C)nc(N2CCCCC2)n1	M4 antag 44.7
COc1ccc(CCNC(=O)Nc2nc(C(N)C3CCCCC3)cs2)cc1OC (centres undefined)	none
CC(Sc1nnc(-c2cccs2)n1-c1ccccc1)C(=O)NCc1ccc2c(c1)OCO2 (centres undefined)	CHO-K1 Ca antag 24.0
Cc1nn(-c2ccc(C(=O)O)cc2)c(N)c1-c1ccccc1	none
CC1CCN(C(C)C(=O)Nc2ccc(S(=O)(=O)N3CCCC3)cc2)CC1 (centres undefined)	M4 antag 78
COc1ccc(NC(=O)CS(=O)(=O)c2cccc(Cl)c2)cc1	none
CC1(C)Cc2ccccc2C(C(Cc2ccccc2)C(N)=O)=N1 (centres undefined)	none
CC(C)(C)OC(=O)NCCCCCc1cn([C@@H](CO)C(=O)NCCCCCCCCCCC(=O)N2CCN(C(=O)OC(C)(C)C)CC2)nn1	CHO-K1 Ca ag 18, M4 antag 69, M4 ag 34
CC(=O)c1ccc(N2CCC(c3cc(-c4ccc(Cl)cc4)n[nH]3)CC2)c([N+](=O)[O-])c1	M4 antag 29
CCCNC(=O)c1ccc(S(=O)(=O)c2ccc(OC)cc2)c([N+](=O)[O-])c1	CHO-K1 Ca ag 16.3
